PubChem BioAssay AID1159580 (chemical genetic matrix, 2015)
Several values for one entry are separate records, joined by “and”; a condition that tells them apart may be missing. Identical values can stand only once. The campaign covered roughly 5,500 compounds. About 2,000 (36%) were called active. Another 18% or so got no clear call; they are omitted. Cut-off read from the data, not from the text of the source: active = normalized growth mostly below about 0.91 (no sharp cut-off); inconclusive = no clear call, values can overlap the other calls; inactive = mostly above about 0.92. The list shows a part of the results.

Experiment: chemical genetic growth profiling, strain panel (AID 1159580);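 note: tested at 20 µM; growth read once vehicle control cultures reached saturation at 30 °C; 1 = growth at the plate median or of vehicle wells; lower values mean less growth of the strain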
Settings: S. cerevisiae deletion strains, growth OD

Measured: normalized growth

COC1=C(OC)C(=O)C(C/C=C(\C)CC/C=C(\C)CC/C=C(\C)CC/C=C(/C)CC/C=C(\C)CC/C=C(\C)CC/C=C(\C)CC/C=C(\C)CC/C=C(\C)CCC=C(C)C)=C(C)C1=O
inactive: locus YAL013W, strain DEP1, stronger effect = lower value 0.999 | locus YAL021C, strain ccr4, stronger effect = lower value 0.983 | locus YAL026C, strain drs2, stronger effect = lower value 0.97 | locus YAL030W, strain snc1, stronger effect = lower value 0.989 | locus YBL061C, strain skt5, stronger effect = lower value 0.996 | locus YBR009C, strain hhf1, stronger effect = lower value 1.01 | locus YBR021W, strain FUR4, stronger effect = lower value 1.07 | locus YBR023C, strain chs3, stronger effect = lower value 0.978 | locus YBR171W, strain sec66, stronger effect = lower value 0.973 | locus YBR229C, strain ROT2, stronger effect = lower value 0.959 | locus YBR231C, strain swc5, stronger effect = lower value 0.974 | locus YBR279W, strain paf1, stronger effect = lower value 0.989 | locus YCL011C, strain gbp2, stronger effect = lower value 0.96 | locus YCL016C, strain dcc1, stronger effect = lower value 0.994 | locus YCL029C, strain bik1, stronger effect = lower value 0.969 | locus YCL069W, strain vba3, stronger effect = lower value 0.972 | locus YCR088W, strain abp1, stronger effect = lower value 0.972 | locus YDL005C, strain med2, stronger effect = lower value 0.977 | locus YDL035C, strain GPR1, stronger effect = lower value 1.03 | locus YDL040C, strain nat1, stronger effect = lower value 0.983 | locus YDL074C, strain BRE1, stronger effect = lower value 1.11 | locus YDL101C, strain DUN1, stronger effect = lower value 0.982 | locus YDL134C, strain PPH21, stronger effect = lower value 1.01 | locus YDL185W, strain tfp1, stronger effect = lower value 0.991 | locus YDL192W, strain arf1, stronger effect = lower value 1.02 | locus YDR001C, strain nth1, stronger effect = lower value 0.989 | locus YDR069C, strain doa4, stronger effect = lower value 0.96 | locus YDR101C, strain arx1, stronger effect = lower value 1.02 | locus YDR137W, strain rgp1, stronger effect = lower value 0.983 | locus YDR159W, strain sac3, stronger effect = lower value 0.963 | locus YDR162C, strain NBP2, stronger effect = lower value 0.972 | locus YDR195W, strain ref2 0.963 | locus YDR297W, strain sur2, stronger effect = lower value 0.975 | locus YDR318W, strain mcm21, stronger effect = lower value 0.984 | locus YDR334W, strain swr1, stronger effect = lower value 0.969 | locus YDR335W, strain msn5, stronger effect = lower value 0.974 | locus YDR388W, stronger effect = lower value 1 | locus YDR392W, strain spt3, stronger effect = lower value 0.967 | locus YDR502C, strain sam2, stronger effect = lower value 0.989 | locus YEL003W, strain gim4, stronger effect = lower value 0.983 | locus YEL037C, strain rad23, stronger effect = lower value 0.981 | locus YEL061C, strain CIN8 (second series), stronger effect = lower value 0.941 | locus YEL061C, strain CIN8, stronger effect = lower value 1.01 | locus YER015W, strain faa2, stronger effect = lower value 0.979 | locus YER016W, strain bim1, stronger effect = lower value 0.978 | locus YER110C, stronger effect = lower value 0.983 | locus YER111C, strain swi4, stronger effect = lower value 0.958 | locus YER155C, strain BEM2 (second series), stronger effect = lower value 0.982 | locus YER155C, strain BEM2, stronger effect = lower value 1 | locus YER167W, strain BCK2, stronger effect = lower value 1 | locus YFR010W, strain ubp6, stronger effect = lower value 0.964 | locus YGL078C, strain dbp3, stronger effect = lower value 1.01 | locus YGL086W, strain mad1, stronger effect = lower value 1.04 | locus YGL167C, strain pmr1, stronger effect = lower value 0.981 | locus YGL173C, strain kem1, stronger effect = lower value 0.982 | locus YGL227W, strain vid30, stronger effect = lower value 0.96 | locus YGL240W, strain doc1, stronger effect = lower value 0.974 | locus YGL248W, strain PDE1, stronger effect = lower value 0.999 | locus YGL253W, strain hxk2, stronger effect = lower value 0.988 | locus YGR078C, strain PAC10, stronger effect = lower value 0.996 | locus YGR135W, strain pre9, stronger effect = lower value 1 | locus YGR252W, strain gcn5, stronger effect = lower value 1.02 | locus YHR013C, strain ard1, stronger effect = lower value 0.957 | locus YHR027C, strain rpn1, stronger effect = lower value 0.968 | locus YHR030C, strain SLT2, stronger effect = lower value 1.02 and 1.01 | locus YHR079C, strain IRE1 (second series), stronger effect = lower value 0.986 | locus YHR079C, strain IRE1, stronger effect = lower value 1.02 | locus YHR094C, strain hxt1, stronger effect = lower value 0.999 | locus YHR129C, strain ARP1, stronger effect = lower value 1.01 | locus YHR142W, strain chs7, stronger effect = lower value 0.972 | locus YHR200W, strain rpn10, stronger effect = lower value 0.976 | locus YIL066C, strain RNR3, stronger effect = lower value 1.01 | locus YIL073C, strain SPO22, stronger effect = lower value 1.03 | locus YIL125W, strain kgd1, stronger effect = lower value 0.998 | locus YIR030C, strain dcg1, stronger effect = lower value 0.995 | locus YJL092W, strain hpr5, stronger effect = lower value 0.958 | locus YJL095W, strain BCK1 (second series), stronger effect = lower value 0.973 | locus YJL095W, strain BCK1, stronger effect = lower value 1.01 and 0.989 | locus YJL115W, strain asf1, stronger effect = lower value 0.969 | locus YJL129C, strain trk1, stronger effect = lower value 0.979 | locus YJL134W, strain LCB3, stronger effect = lower value 0.991 | locus YJL154C, strain vps35, stronger effect = lower value 0.976 | locus YJL164C, strain tpk1, stronger effect = lower value 0.999 | locus YJL166W, strain qcr8, stronger effect = lower value 0.978 | locus YJL168C, strain set2, stronger effect = lower value 0.994 | locus YJL187C, strain SWE1 (second series), stronger effect = lower value 0.985 | locus YJL187C, strain SWE1, stronger effect = lower value 0.984
